C_diff_growth: blocks growth of Clostridium difficile; hit rate 0.25% among 86,000; Clostridium difficile clinical isolate growth, OD600, 24 h; stronger effect = lower value; growth activity, negative = inhibition, % at 16 µg/mL (by protocol);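 active = mean growth activity at or below -80% and every replicate also at or below -80%; inconclusive = mean at or below -80% but some replicate above -80%; inactive = mean growth activity above -80%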;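 also: 0% = DMSO wells and -100% = levofloxacin 16 µg/mL wells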
Tcruzi_prolif: T. cruzi proliferation inhibition; T. cruzi beta-gal in NIH3T3, GalScreen luminescence, 90 h; inhibition, % at 8.34 µM; hit rate 5.9% among 77,000; AID 624255;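 active = mean inhibition above about 93%, with at least 55% of replicates each passing it, limit read from the data, passing the limit was not always enough; inconclusive = only one of those two conditions holds; inactive = neither condition holds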
Pf_Dd2_inh: blocks growth of Plasmodium falciparum Dd2 parasites; P. falciparum Dd2 growth, SYBR Green, 72 h; stronger effect = lower value; activity change, % at 10 µM; hit rate 2.3% among 94,000; AID 1159554; in the data active = activity change below about -80%; inconclusive = no clear call, values can overlap the other calls
Active calls of the source: *; ? = inconclusive; · = not tested or not shown. An excerpt weighted towards active compounds, which were near 6.8% of everything screened.

SMILES C_diff_growth Tcruzi_prolif Pf_Dd2_inh
C[C@@H]1CN([C@H](C)CO)C(=O)c2cc(C#Cc3ccccc3)cnc2O[C@H]1CN(C)C(=O)CCN1CCCCC1 12.6 55.5 -89.8*
COc1ccc(NC(=O)Nc2ccc3c(c2)C(=O)N([C@@H](C)CO)C[C@@H](C)[C@@H](CN(C)Cc2ccc4c(c2)OCO4)OCCCC[C@@H](C)O3)cc1 16.2 85.3 -83.0*
C[C@@H]1CN([C@@H](C)CO)S(=O)(=O)c2ccc(C#C[C@@H](C)O)cc2O[C@@H]1CN(C)Cc1ccncc1 7.3 56.6 -17.2
CN(C)C(=O)c1ccc(-c2ccc([C@H]3[C@H](C#N)N(C(=O)C4CCC4)[C@H]3CO)cc2)cc1 0.2 36.6 -25.8
C[C@H](CO)N1C[C@H](C)[C@@H](CN(C)C(=O)Nc2ccccc2)Oc2ccc(NC(=O)Nc3ccc(C(F)(F)F)cc3)cc2CC1=O 8.4 27.6 -85.0*
CC(C)NC(=O)N1[C@H](CO)[C@@H](c2ccccc2)C12CN(Cc1ccc(Cl)cc1)C2 4.8 · -87.5*
C[C@@H]1CN([C@@H](C)CO)C(=O)c2c(c3ccccc3n2C)-c2ccccc2CO[C@@H]1CN(C)C(=O)Nc1ccc(-c2ccccc2)cc1 -5.5 · -88.0*
COc1ccc2c3c([nH]c2c1)[C@@H](CO)N(S(C)(=O)=O)CC31CCN(C(=O)c2ccncc2)CC1 -3.5 · 3.1
C[C@@H]1CN([C@H](C)CO)C(=O)c2ccccc2-c2ccccc2CO[C@@H]1CN(C)Cc1ccccc1C(F)(F)F 25.3 · -92.6*
Cc1noc(C)c1S(=O)(=O)Nc1ccc2c(c1)C(=O)N([C@H](C)CO)C[C@H](C)[C@H](CN(C)Cc1ccc(C(=O)Nc3ccccc3N)cc1)OCCCC[C@@H](C)O2 -0.1 · -85.7*
C[C@H](CO)N1C[C@H](C)[C@H](CN(C)Cc2ccccc2)Oc2ccc(NC(=O)CCN3CCOCC3)cc2C1=O 2.5 5.4 -8.9
C[C@@H]1CCCCO[C@@H](CN(C)Cc2ccc3c(c2)OCO3)[C@@H](C)CN([C@H](C)CO)C(=O)c2cc(NC(=O)Nc3ccc4c(c3)OCO4)ccc2O1 · 40.9 3.7
C[C@H]1CN([C@@H](C)CO)C(=O)c2ccccc2-c2ccccc2CO[C@@H]1CN(C)C(=O)Nc1ccc(-c2ccccc2)cc1 -14.7 · -86.4*
COc1cccc(-c2ccc([C@H]3[C@H](CO)N4CCCCN(Cc5cncnc5)C[C@@H]34)cc2)c1 -8.8 89.4 15.2
Cc1noc(C)c1NC(=O)Nc1ccc2c(c1)C(=O)N([C@@H](C)CO)C[C@H](C)[C@H](CN(C)CC1CCCCC1)OCCCC[C@@H](C)O2 8.9 41.6 -39.8
CN1C(=O)c2cc(NS(=O)(=O)c3ccccc3Cl)ccc2OC[C@H]2O[C@@H](CC(=O)O)CC[C@@H]21 -1.0 -11.6 8.4
C[C@H](CO)N1C[C@H](C)[C@H](CN(C)C(=O)Nc2ccc(F)cc2)OCc2ccccc2-c2c(n(C)c3ccccc23)C1=O -4.8 · -39.2
COc1ccc(NC(=O)Nc2ccc3c(c2)C(=O)N([C@H](C)CO)C[C@H](C)[C@H](CN(C)S(=O)(=O)c2ccc(OC)cc2)OCCCC[C@@H](C)O3)cc1 4.7 10.4 -71.1
C[C@H](CO)N1C[C@H](C)[C@@H](CN(C)Cc2ccc(-c3ccccc3)cc2)OCc2ccccc2-c2c(n(C)c3ccccc23)C1=O 33.7 · -91.6*
C[C@@H]1CCCCO[C@H](CN(C)C(=O)Nc2ccccc2)[C@H](C)CN([C@H](C)CO)C(=O)c2cc(NC(=O)C3CCCCC3)ccc2O1 · 56.7 -86.6*
C[C@@H]1CN([C@H](C)CO)C(=O)c2cc(NS(=O)(=O)c3ccc(F)cc3)ccc2O[C@@H](C)CCCCO[C@@H]1CN(C)C(=O)CCCN(C)C 1.7 · 12.5
COc1cccc(C#Cc2ccc([C@H]3[C@@H](CO)N4C(=O)CN(C(=O)Cc5ccccc5)C[C@H]34)cc2)c1 2.5 · -94.2*
C[C@@H]1CN([C@H](C)CO)C(=O)CCCn2nncc2CO[C@@H]1CN(C)Cc1ccc(-c2ccccc2)cc1 · 82.7 -38.7
CO[C@H]1CN(C)C(=O)c2ccc(NC(C)=O)cc2OC[C@@H](C)N(S(=O)(=O)c2cn(C)cn2)C[C@@H]1C · -15.4 -11.6
Cc1ccccc1S(=O)(=O)N(C)C[C@@H]1OCc2ccccc2-c2ccccc2C(=O)N([C@@H](C)CO)C[C@H]1C 3.5 87.4 -52.2
C[C@H](CO)N1C[C@H](C)[C@H](CN(C)Cc2ccc(-c3ccccc3)cc2)OCc2ccccc2-c2c(n(C)c3ccccc23)C1=O 17.7 · ?
C[C@H]1CN([C@@H](C)CO)C(=O)c2c(c3ccccc3n2C)-c2ccccc2CO[C@H]1CN(C)Cc1ccc(-c2ccccc2)cc1 9.3 · -88.0*
Cn1cnc(S(=O)(=O)N2CCCCN3[C@@H](CO)[C@H](c4ccc(-c5cccc(F)c5)cc4)[C@@H]3C2)c1 -1.2 69.6 25.1
C[C@H]1CN([C@@H](C)CO)C(=O)c2c(c3ccccc3n2C)-c2ccccc2CO[C@@H]1CN(C)Cc1ccc(F)cc1 25.7 · -82.6*
O=C(C1CC1)N1C[C@@H]2[C@H](c3ccccc31)[C@@H](CO)N2C(=O)c1ccccn1 -5.2 36.2 -2.2

Compound activity: PubChem BioAssay, Broad Institute
